Inconclusive results are not listed. Active and inactive are the calls of the source. Unless noted, calls come from the whole dose curve; as a rule, active = well fitted curve in the direction sought with a large enough effect in the repeat runs; inconclusive = weak or mixed curves; inactive = no such curve, though single readings can be large; an effect the other way counts as inactive or inconclusive.
What was measured:
[1] = qHTS assay to identify small molecule agonists of H2AX (AID 1224845; active = well fitted activation curve with a large enough effect in the signal ratio in the repeat runs, not every such curve was filed as active; the % refers to the signal ratio; note: potency is the fitted concentration of half-maximal effect; for activation (H2AX phosphorylation): % is set by controls: 0 for no effect and ±100 for the full control effect)
Summary of the method: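 Wild-type CHO-K1 cells plated overnight, then exposed 3 hr at 37C to compounds at 15 concentrations (0.76% DMSO). Lysed, then HTRF anti-pH2AX(S139)-cryptate/anti-H2AX-d2 detection after 24 hr at room temperature; emissions 665 and 620 nm.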

[2] = qHTS assay to identify small molecule agonists of the hypoxia (HIF-1) signaling pathway (AID 1224846; active = well fitted activation curve with a large enough effect in the signal ratio in the repeat runs, not every such curve was filed as active; the % refers to the signal ratio; note: % is set by controls: 0 for no effect and ±100 for the full control effect)
Summary of the method: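 ME-180 HRE-bla reporter cells; compounds in DMSO, 17 h at 37C; read-out beta-lactamase via CCF4-AM FRET.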

[3] = qHTS assay to identify small molecule agonists of H2AX - cell viability counter screen (AID 1224847; calls by dose curve; note: nearly all actives have a fitted effect of over 30% in size; note: potency is the fitted concentration of half-maximal effect; for activity change, negative = cytotoxicity: top concentration of the series differs between compounds; % is set by controls: 0 for no effect and ±100 for the full control effect)
Summary of the method: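 Quantitative HTS viability measurement: CHO-K1 wild-type cells in serum (10% FBS) medium, short 3 hr drug exposure at 37C with 0.76% DMSO, CellTiter-Glo luminescent detection.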

[4] = qHTS RealTime-Glo MT Cell Viability Assay in HepG2 cells - 24 hour (AID 1224867); note: nearly all actives have a fitted effect of over 50% in size; note: potency is the fitted concentration of half-maximal effect; for activity change, negative = cytotoxicity: % is set by controls: 0 for no effect and ±100 for the full control effect
Summary of the method: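 Cell number in HepG2 cultures estimated from NanoLuc luminescence generated by metabolic reduction of a prosubstrate by living cells. The homogeneous, nonlytic format allowed repeated reads at 0, 8, 16, 24, 32 and 40 h of compound exposure.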

[5] = qHTS RealTime-Glo MT Cell Viability Assay in HEK293 cells - 32 hour (AID 1224868); note: nearly all actives have a fitted effect of over 50% in size; note: potency is the fitted concentration of half-maximal effect
Summary of the method: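 Homogeneous bioluminescent viability format in HEK293 cells (600 cells/well). Following 5 h at 37 C/5% CO2, 23 nL compound was pintooled; the signal was measured repeatedly during 40 h incubation.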

[6] = A CellTox Green Cytotoxicity Assay to monitor cytotoxicity in HEK293 cells - 0 hour (AID 1224869); note: % is set by controls: 0 for no effect and ±100 for the full control effect; nearly all actives have a fitted effect of over 50% in size
Summary of the method: (§1)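 Real-time, in one plate: 600 HEK293 cells/well with dead-cell DNA dye, pinned compound after 5 h, 37 C incubation over 40 h; viable cells give no appreciable fluorescence.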

[7] = qHTS RealTime-Glo MT Cell Viability Assay in HepG2 cells - 40 hour (AID 1224870); note: nearly all actives have a fitted effect of over 50% in size; note: potency is the fitted concentration of half-maximal effect
Summary of the method: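 HepG2 cells mixed with RealTime-Glo MT reagents (NanoLuc plus cell-permeant prosubstrate) were seeded at 600 cells/well, incubated 5 h at 37 C/5% CO2, then pinned with compounds in DMSO; nonlytic luminescence tracked viability during 40 h treatment.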

[8] = A CellTox Green Cytotoxicity Assay to monitor cytotoxicity in HEK293 cells - 40 hour (AID 1224871); note: nearly all actives have a fitted effect of over 45% in size; note: potency is the fitted concentration of half-maximal effect
Summary of the method: as §1

[9] = qHTS assay to identify small molecule antagonists of the estrogen related receptor (ERR) signaling pathway from Tox21 library (AID 1224848)
Summary of the method: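 First, 2,000 ERR cells per well were plated and held 6 h at 37 C/5% CO2. Next, compounds in DMSO were pinned in and left 18 h at 37 C. Finally, ONE-Glo was added and luminescence read after 30 min at room temperature.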

[10] = qHTS assay to identify small molecule agonists of the estrogen related receptor (ERR) signaling pathway from Tox21 library (AID 1224849; calls by dose curve; note: % is set by controls: 0 for no effect and ±100 for the full control effect; nearly all actives have a fitted effect of over 15% in size); details: ERR reporter cell line, ONE-Glo luciferase, 18 h; at 92.4 µM (top of the series) unless noted
Summary of the method: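 Luciferase activity in ERR pathway reporter cells served as the agonist readout; exposure lasted 18 h at 37 C, with ONE-Glo detection after 30 min at room temperature.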

Cc1cccc(C)n1
inactive: Potency [1] | outcome [2] | Potency [3] | Potency [4] | Potency [5] | Potency [6] | Potency [7]

CCCCCCCC/C=C\CCCCCCCC(=O)OCCOC(=O)CCCCCCC/C=C\CCCCCCCC
inactive: Potency [1] | outcome [2] | Potency [3] | Potency [4] | Potency [5] | Potency [6] | Potency [7] | Potency [8]

CCC(=O)CC(C)CC (configuration not stated)
inactive: activation (H2AX phosphorylation) [1] 0.83% [at 0.582 µM] | activation [2] 0.22% [at 0.291 µM] | activity change, negative = cytotoxicity [3] -3.23% [at 0.582 µM] | activity change, negative = cytotoxicity [4] -0.146% [at 0.29 µM] | activity change, negative = cytotoxic [5] 3.77% [at 0.29 µM] | cytotoxicity [6] 6.34% [at 0.29 µM] | activity change, negative = cytotoxic [7] -5.05% [at 0.29 µM] | cytotoxicity increase [8] 5.38% [at 0.29 µM]

C=C(C)C(=O)OCCC[Si](Cl)(Cl)Cl
inactive: Potency [1] | outcome [2] | Potency [3] | Potency [4] | Potency [5] | Potency [6] | Potency [8]

Brc1ccccn1
inactive: Potency [1] | outcome [2] | Potency [3] | Potency [4] | Potency [6] | Potency [7]

C[Si](C)O[Si](C)C
inactive: Potency [1] | outcome [2] | Potency [3] | Potency [4] | Potency [6] | Potency [7] | Potency [8]

OCCN1CN(CCO)CN(CCO)C1
inactive: Potency [1] | outcome [2] | Potency [3] | Potency [4] | Potency [6] | Potency [8]

CCN(CC)CCOc1ccc(C(O)(Cc2ccc(Cl)cc2)c2ccc(C)cc2)cc1 (configuration not stated)
inactive: outcome [2] | activity change, positive = activation [10] -61% [at 42.5 µM] | Potency [6]
active: Potency [1] 49.2 µM | Potency [9] 29.8 µM | Potency [4] 23.9 µM | Potency [5] 16.9 µM | Potency [7] 15.1 µM

Cc1nc(Nc2ncc(C(=O)Nc3c(C)cccc3Cl)s2)cc(N2CCN(CCO)CC2)n1
inactive: outcome [2] | activity change, positive = activation [10] -44.6% [at 42.5 µM] | Potency [6] | Potency [8]
active: Potency [1] 55.2 µM | Potency [9] 8.41 µM | Potency [5] 30.1 µM

CCN(CC)CCCN(c1ccccc1)C1Cc2ccccc2C1
inactive: Potency [1] | outcome [2] | Potency [3] | Potency [4] | Potency [6] | Potency [7]

Cn1cnc2ncnc(N)c21
inactive: Potency [1] | outcome [2] | Potency [3] | Potency [4] | Potency [6] | Potency [7] | Potency [8]

SCCCCCCCCS
inactive: Potency [1] | outcome [2] | Potency [3] | Potency [4] | Potency [5] | Potency [6] | Potency [7] | Potency [8]

CCCCCCCC(OC)OC
inactive: Potency [1] | outcome [2] | Potency [3] | Potency [4] | Potency [5] | Potency [6] | Potency [8]

CCCCCCCCCCCCCCNCCO
inactive: outcome [2] | Potency [6]
active: Potency [1] 43.8 µM | Potency [3] 55.2 µM | Potency [4] 13.4 µM | Potency [5] 13.4 µM | Potency [7] 10.7 µM | Potency [8] 19 µM

CCc1ccc(O)c(C(C)(C)C)c1
inactive: Potency [1] | outcome [2] | Potency [4] | Potency [6] | Potency [7]
active: Potency [3] 101 µM | Potency [8] 38.9 µM
